This is an account of results in PubChem BioAssay.

Experiment [1] deals with Tumor necrosis factor receptor superfamily member 10B (Homo sapiens) (UniProt O14763). Kind of experiment: viability loss of caspase-8 NB7 cells with TRAIL – with/without TRAIL, luminescence panel, confirmation (AID 651596). Particulars: NB7 neuroblastoma + caspase-8, TRAIL sensitization, NB7 Caspase-8, with TRAIL, mean of runs, at 10 µM, stronger effect = higher value.
Assay in experiment [2]: as above
Particulars: NB7 neuroblastoma + caspase-8, without TRAIL, NB7 Caspase-8, without TRAIL, mean of runs, at 10 µM.

The target of experiment [3] is Tumor necrosis factor receptor superfamily member 10B (Homo sapiens) (UniProt O14763). Kind of experiment: compound enhancement of TRAIL-induced cell killing – NB7 cells plus caspase-8, luminescence, panel, dose response (AID 652002). Particulars: NB7 neuroblastoma +caspase-8, TRAIL sensitization, luminescence viability, NB7+Caspase-8, with TRAIL, run 1; at 12.5 µM (top of the series).

Experiment [4] has the same target. The description is as above. Particulars: NB7 neuroblastoma +caspase-8, TRAIL sensitization, luminescence viability, NB7+Caspase-8, with TRAIL, run 2; at 12.5 µM (top of the series).
Assay in experiment [5]: as above
To be noted: NB7 neuroblastoma +caspase-8, no TRAIL, compound-alone cytotoxicity counter-screen, luminescence viability, NB7+Caspase-8, run 1; at 12.5 µM (top of the series) unless noted. (In general: The purpose of a counterscreen is to sort out artefacts and off-target activity.)

Assay in experiment [6]: as above
To be noted: NB7 neuroblastoma +caspase-8, no TRAIL, compound-alone cytotoxicity counter-screen, luminescence viability, NB7+Caspase-8, run 2; at 12.5 µM (top of the series) unless noted.

Tumor necrosis factor receptor superfamily member 10B (Homo sapiens), sequence (O14763 whole entry, looked up): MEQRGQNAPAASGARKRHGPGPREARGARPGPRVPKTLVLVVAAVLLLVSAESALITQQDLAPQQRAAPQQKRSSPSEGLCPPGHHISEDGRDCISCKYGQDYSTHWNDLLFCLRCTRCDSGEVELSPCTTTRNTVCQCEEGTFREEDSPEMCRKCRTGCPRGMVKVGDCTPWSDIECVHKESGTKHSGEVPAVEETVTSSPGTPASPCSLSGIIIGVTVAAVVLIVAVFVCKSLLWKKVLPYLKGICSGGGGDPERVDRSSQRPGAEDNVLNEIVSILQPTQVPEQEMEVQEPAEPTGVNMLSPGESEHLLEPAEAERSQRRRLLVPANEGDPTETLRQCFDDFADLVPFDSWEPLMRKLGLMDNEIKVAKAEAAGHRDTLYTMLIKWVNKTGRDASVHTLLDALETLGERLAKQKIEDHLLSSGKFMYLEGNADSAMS

For the compound `CSc1nc(NCCN(C)C)c2sc3nc(-c4ccco4)c4c(c3c2n1)CCC4`, the results for the activity in experiment [1] and in experiment [2] were 80.2% and 98.5%, respectively.

As for `c1c2c(cc3sc(N4CCCCC4)nc13)OCO2`, the activity in experiment [1] stood at 56%; in experiment [2], 44.2%.

As to `CC(C)(CNC(=O)c1ccc([N+](=O)[O-])c(Cl)c1)CNC(=O)c1ccc([N+](=O)[O-])c(Cl)c1`, the values for the activity in experiment [1] and in experiment [2] were 54.5% and 60.3%, respectively.

In the case of `COc1ccccc1-c1nnc(-c2ccc(C)cc2)o1`, the activity was 46.6% in experiment [1] and 43.5% in experiment [2].

Take `COc1ccc(/C(C)=N/Nc2nncc3ccccc23)cc1`: the results for the activity in experiment [1] and in experiment [2] were 59.6% and 49.8%, respectively. Further, the activity, % sensitization in experiment [3] was found to be 19.4%; in experiment [4], 54.6%; in experiment [5], 27.1%; in experiment [6] it was 10.8%.

As for `CCOC(=O)c1ccc(NC(=O)c2ccc(C)c(S(=O)(=O)N3CCOCC3)c2)cc1`, the activity in experiment [1] stood at 79.3%; in experiment [2], 69.1%.

For `CCOc1ccc(/C=N/NC(=O)c2ccccc2NC(=O)c2ccc(OC)cc2)cc1`, the activity is 72.6% in experiment [1] and 57.7% in experiment [2].

With `CCCCc1nc(NCCN)c(C#N)c2c1CSC(C)(C)C2`, the results for the activity in experiment [1] and in experiment [2] were 72.5% and 53.7%, respectively. Moreover, the activity, % sensitization is -8.34% in experiment [3], -1.9% in experiment [4], 3.06% in experiment [5] and -6.28% in experiment [6].

For `CC1(Cc2ccc(OC(F)(F)F)cc2)C(=O)Nc2ccc(S(=O)(=O)NC3CCCCC3)cc21` (stereo not given), the activity in experiment [1] came to 46.4%; in experiment [2] it was 31%. The activity, % sensitization in experiment [3] is -0.836%; in experiment [4], -0.606%; in experiment [5], 23.3%; in experiment [6] it was 28.2%.

Regarding `O=C(c1cnc(Cl)c(Cl)c1)N1CCN(S(=O)(=O)c2ccc3ccccc3c2)CC1`, the activity in experiment [1] turned out to be 45.5%; in experiment [2], 25.1%. In addition, the activity, % sensitization in experiment [3] is -9.83%; in experiment [4], -9.66%; in experiment [5], 3.76%; in experiment [6], -5.02%.

As to `O=C(NC(=S)Nc1nc2c(s1)CCCC2)c1ccccc1`, the values for the activity in experiment [1] and in experiment [2] were 69.8% and 47.3%, respectively. The activity, % sensitization in experiment [3] is -8.98%; in experiment [4], 47.5%; in experiment [5], 2.65%; in experiment [6], -0.817%.

With `Cc1ccc(C(=O)O/N=C(\N)c2ccc(Br)cc2)cc1C`, the activity turned out to be 82.5% in experiment [1] and 88.2% in experiment [2].

Take `O=C(COc1ccc(CO)cc1Cl)Nc1ccc(F)cc1`: the values for the activity in experiment [1] and in experiment [2] were 44.5% and 47.6%, respectively.

Take `Cc1nc2cc(NC(=O)Nc3cccc([N+](=O)[O-])c3)ccc2n1C`: the activity in experiment [1] is 64.2%; in experiment [2], 54.4%. Also, the activity, % sensitization is 44.4% in experiment [3], 49.5% in experiment [4], 0.985% in experiment [5] and 3.35% in experiment [6].

With `COC(=O)c1cccc(NC(=O)c2cc3ccccc3o2)c1`, the activity worked out at 57.4% in experiment [1] and 58.6% in experiment [2].

`Cc1ccc(-c2nc3cc(N)ccc3o2)c(C)c1`: the activity in experiment [1] worked out at 61%; in experiment [2], 49.5%.

As for `CN(C)CC(O)c1ccc(C=Cc2ccc(Cl)cc2)cc1` (stereo not given), the activity in experiment [1] was found to be 98.3%; in experiment [2], 97.2%.

For the compound `COc1ccc(C(=O)O/N=C(\N)c2ccccn2)c(OC)c1`, the activity in experiment [1] stood at 75.5%; in experiment [2] it was 83.2%.

With `O=[N+]([O-])c1cc(S(=O)(=O)C(F)(F)F)ccc1Sc1nc2ccccc2[nH]1`, the activity in experiment [1] is 33.1%; in experiment [2], 94.2%.

Regarding `COC(=O)c1ccc(/C=C(\C#N)c2ccccn2)cc1`, the activity in experiment [1] came out at 51%; in experiment [2] it was 40.8%. In addition, the activity, % sensitization in experiment [3] was -7.25%; in experiment [4], -19.4%; in experiment [5], -8.36%; in experiment [6], -11%.

On to `O=C(ONC1=NCCCCC1)c1ccc(Cl)cc1`, for which the activity in experiment [1] was determined as 89.3%; in experiment [2], 47.2%. Further, the activity, % sensitization in experiment [3] worked out at 16.1%; in experiment [4], 23.5%; in experiment [5], 7.61%; in experiment [6] it was 44.2%.

For `Cc1ccc(N=C/C(C(=O)C(F)(F)F)=C(\O)c2cccs2)cc1`, the activity in experiment [1] turned out to be 56.1%; in experiment [2], 53.8%. Also, the activity, % sensitization is 83.3% in experiment [3], 63.5% in experiment [4], -0.893% in experiment [5] and 77.5% in experiment [6].

Regarding `Fc1ccc(-c2cnn3c(-c4ccncc4)ccnc23)cc1`, the activity is 49.5% in experiment [1] and 48.7% in experiment [2]. Also, the activity, % sensitization in experiment [3] was -13.8%; in experiment [4], -2.37%; in experiment [5] it was 13.2%; in experiment [6], -12.3%.

For the compound `CCOC(=O)c1ccc(N/C=C/C(=O)c2ccco2)cc1`, the activity in experiment [1] is 52.7%; in experiment [2], 46.1%. Further, the activity, % sensitization in experiment [3] amounted to 24.1%; in experiment [4], 9.37%; in experiment [5], 0.326%; in experiment [6], 6.5%.

Regarding `Cc1cccc(CC(=O)Nc2cc(C)c3c(=O)oc4ccccc4c3n2)c1`, the values for the activity in experiment [1] and in experiment [2] were 67.3% and 45.5%, respectively. For the same compound, the activity, % sensitization was -12.3% in experiment [3], -4.35% in experiment [4], -6.37% in experiment [5] and 0.373% in experiment [6].

`CCOc1ccc(-c2nnc(-c3ccccc3)o2)cc1`: the figures for the activity in experiment [1] and in experiment [2] were 56% and 47.3%, respectively. Further, the activity, % sensitization was 39.4% in experiment [3], 39.8% in experiment [4], 11.9% in experiment [5] and -2.15% in experiment [6].

For `Cc1ccc(-n2nnc(-c3cccnc3Cl)n2)cc1`, the activity came out at 56.4% in experiment [1] and 47.5% in experiment [2]. The activity, % sensitization is 33.6% in experiment [3], -11.1% in experiment [4], 12% in experiment [5] and -10.2% in experiment [6].

As to `COc1ccccc1/C=C/C=N/n1c(-c2cc(-c3ccccc3)n[nH]2)n[nH]c1=S`, the activity in experiment [1] turned out to be 71.2%; in experiment [2], 39.3%. Also, the activity, % sensitization is -29.9% in experiment [3], -8.86% in experiment [4], 10.6% in experiment [5] and -34.4% in experiment [6].

As for `CN(C)CCCN(C(=O)c1ccc(S(=O)(=O)N2CCCc3ccccc32)cc1)c1nc2ccc(F)cc2s1`, the activity was 55.7% in experiment [1] and 52.9% in experiment [2]. In addition, the activity, % sensitization in experiment [3] is -21.5%; in experiment [4], 18.8%; in experiment [5], -8.84%; in experiment [6] it was 17.9%.

In the case of `O=C(N/N=C/c1cccc(OC(=O)c2ccco2)c1)c1ccc(F)cc1`, the activity turned out to be 57.1% in experiment [1] and 28.9% in experiment [2]. Besides, the activity, % sensitization in experiment [3] amounted to 54.4%; in experiment [4], 46.3%; in experiment [5], 49.2%; in experiment [6] it was 40.8%.

For the compound `O=C(NCC1CCCO1)c1ccc2c3n(nc2c1)-c1ccccc1CO3` (stereo not given), the activity came to 52.9% in experiment [1] and 54.6% in experiment [2]. Also, the activity, % sensitization in experiment [3] amounted to 29.1%; in experiment [4], 41.5%; in experiment [5], 21%; in experiment [6] it was 11.7%.

`O/C(=C\c1ccc2ccccc2n1)c1ccc(O)cc1O`: the figures for the activity in experiment [1] and in experiment [2] were 62.3% and 42.8%, respectively. The activity, % sensitization in experiment [3] amounted to 31.9%; in experiment [4] it was 48.7%; in experiment [5], 1.18%; in experiment [6], 20.3%.

On to `CC(C)CCn1cnc2c([nH]c3cccc(Cl)c32)c1=O`, for which the activity came out at 60.6% in experiment [1] and 52.9% in experiment [2]. The activity, % sensitization in experiment [3] was -14.6%; in experiment [4], -14%; in experiment [5], -4.11%; in experiment [6], 0.76%.

`COc1ccc(-c2cc(C(=O)OCC(=O)Nc3ccc4c(c3)OCO4)c3ccccc3n2)cc1`: the activity was 54.6% in experiment [1] and 48.5% in experiment [2]. In addition, the activity, % sensitization worked out at 31.3% in experiment [3], 43.9% in experiment [4], 34.3% in experiment [5] and 46.2% in experiment [6].

In the case of `O=C(N/N=C/c1ccc2cccnc2c1)c1ccco1`, the activity in experiment [1] was found to be 47.2%; in experiment [2], 37%. In addition, the activity, % sensitization in experiment [3] stood at 37.5%; in experiment [4], 50.7%; in experiment [5], 39.1%; in experiment [6] it was 35.6%.

Turning to `Nc1ccccc1C(=O)NN=Cc1cccc([N+](=O)[O-])c1`, the activity in experiment [1] came out at 66.6%; in experiment [2], 42.9%. In addition, the activity, % sensitization was 44.8% in experiment [3], 53.8% in experiment [4], -5.65% in experiment [5] and 35.3% in experiment [6].

In the case of `O=C1c2ccc(Cl)cc2S(=O)(=O)c2cccc(C(=O)N3CCC(Cc4ccccc4)CC3)c21`, the activity in experiment [1] came out at 70.8%; in experiment [2], 26.7%. The activity, % sensitization was -6.25% in experiment [3], 3.7% in experiment [4], -20.1% in experiment [5] and -5.15% in experiment [6].
